HT1080 IDH1KD tx – HT-1080 IDH1 knockdown cell toxicity (counter line); HT-1080 IDH1 knockdown viability, ATP luminescence, 48 h; Potency, µM (highest dose often 46.1 µM), for inactives: at the top dose activity, negative = toxicity, hits mostly cytotoxic; hit rate 2% among 360,000;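 also: potency is read from the fitted curve at half-maximal effect; 0% = DMSO wells and -100% = cell-free medium wells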
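Using the IDH1-knockdown HT-1080 line run in the same batch and compound series as the NT line, viability after 48 h at 37 °C was determined by CellTiter-Glo luminescence and expressed as % activity.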
HT1080-NT tox – kills 2HG-producing HT-1080-NT fibrosarcoma cells | Potency, µM (doses to about 46.1 µM), without a hit: top-dose activity, negative = less viability, most hits filed as cytotoxic | HT-1080-NT fibrosarcoma viability, CellTiter-Glo ATP luminescence, 48 h | hit rate 1.6% among 360,000;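 also: NT is the 2HG producing partner of a matched IDH1 knockdown line; potency is read from the fitted curve at half-maximal effect; 0% = DMSO-treated cells and -100% = media-only wells without cells; nearly all actives have a fitted effect of over 55% in size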
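Viability by CellTiter-Glo luminescence after 48 h compound exposure at 37C of HT-1080-NT cells (750/well, RPMI, 5% FBS). % activity scaled between DMSO wells and medium-only wells, then curve-fitted and categorized by curve class.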
TDP1 cell noCPT – qHTS for Inhibitors of human tyrosyl-DNA phosphodiesterase 1 (TDP1): qHTS in cells in absence of CPT; DT40 Tdp1-/- hTDP1 cells, no CPT, ATP luminescence, 48 h; Potency, µM (highest dose often 46.2 µM), inactives show at the highest dose activity change, negative = growth inhibition, actives largely listed as inhibitors; hit rate 15% among 420,000; AID 686978, 2013; also: potency is read from the fitted curve at half-maximal effect; nearly all actives have a fitted effect of over 55% in size
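Seeded 400 DT40-hTDP1 cells/well (vehicle DMSO, no 20 nM CPT); pinned compounds; ≥48 hr at 37 °C; CellTiter-Glo luminescence as viability measure.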
ELG1 repair inh – ELG1-dependent DNA repair inhibition; hit rate 2.3% among 330,000; HEK293T ELG1-luciferase reporter, luminescence, 16 h; DNA damage induced by 5-fluorouridine; Potency, µM (doses to about 46.1 µM), without a hit: top-dose activity change, negative = inhibition, most hits filed as inhibitors; AID 504467; also: potency is read from the fitted curve at half-maximal effect; nearly all actives have a fitted effect of over 55% in size
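5-Fluorouridine DNA damage + compound/DMSO, 2,000 cells/well, 16 h, 37 °C/5% CO2. ONE-Glo, 30 min RT, luminescence. Readout = decrease in reporter signal.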
IL-1B inflam inh – blocks inflammasome-driven IL-1 beta release | THP-1 LPS/ATP IL-1B secretion, AlphaLISA, 16 h; hits give low values | activity change, % at 57.5 µM | hit rate 4.7% among 360,000 | AID 743279; in the data active = activity change below about -50%; inconclusive = mostly about -30% to -49%
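THP-1 cells pretreated 1 hr with compounds (up to 57.5 uM final), then stimulated with LPS (250 ng/mL final) plus ATP (1.25 mM final); secreted IL-1B measured by AlphaLISA after 16 hr, decreased signal indicating inhibition.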
DT40 TDP1 CPT – DT40-hTDP1 cell growth loss with CPT; AID 686979; hit rate 12% among 420,000; Potency, µM (series often up to 46.2 µM), without a hit: at the highest dose activity change, negative = growth inhibition, most hits filed as inhibitors; chicken DT40 Tdp1-/-;hTDP1 cells + 20 nM CPT, ATP luminescence, 48 h; also: potency is read from the fitted curve at half-maximal effect; nearly all actives have a fitted effect of over 55% in size
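Cell growth measured by CellTiter-Glo luminescence after a minimum 48 h, 37 C compound exposure with 20 nM CPT in Tdp1-knockout DT40 cells stably expressing hTDP1, seeded 400/well; qHTS titration format.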
* = called active by the depositor; ? = inconclusive; . = no result given; [ ] = another dose, or the depositor's remark. Hits are enriched below; roughly 19% of the tested compounds scored in any of these assays. Unless noted, calls follow the shape of the dose curve; as a rule, active = well fitted curve in the direction sought with a large enough effect; inconclusive = small, poorly fitted or top-dose-only effect, or another doubt; inactive = no such curve, though single readings can be large; an effect the other way counts as inactive or inconclusive. Unless noted, % is scaled to controls: 0 for no effect and ±100 for the full control effect.

SMILES	HT1080 IDH1KD tx	HT1080-NT tox	TDP1 cell noCPT	ELG1 repair inh	IL-1B inflam inh	DT40 TDP1 CPT
COc1ccc(Cc2nnc(N)s2)cc1OC	4%	3%	13%	14%	1	15%
COc1ccccc1Oc1cn[nH]c1-c1ccc(O)cc1O	-9%	-12%	21µM*	14%	17	-25%
COc1ccccc1CNC(=O)Nc1cccs1	7%	-1%	?	?	14	?
COc1ccc2c(c1)C(CC(C)=O)N(c1ccc(-c3cccnc3)cc1)C(c1ccsc1)=C2 (centres undefined)	-18%	-6%	?	.	6	?
COc1ccc(OC)c(NC(=O)c2cc3oc4ccccc4c3cc2O)c1	?	?	16µM*	-7%	31	?
COC(=O)C1C(c2ccc(N(C)C)cc2)C(C(=O)OC)S(=O)(=O)CS1(=O)=O (centres undefined)	19%	1%	7%	-1%	3	4%
Cc1ccc(OCCCCNC2CCCCC2)c(C)c1	?	?	12µM*	-3%	-63*	21µM*
CCOc1ccc(-c2nc(SCC(=O)Nc3cc(F)ccc3F)n3[nH]c(=O)cc3n2)cc1	.	.	-12%	.	.	-4%
CCOc1ccc(C(=O)c2ccc(OC)c(O)c2O)cc1	.	.	?	.	.	21µM*
Cc1sc(NC(=O)c2cc(-c3ccccc3)nc3ccccc23)c(C(N)=O)c1C	-15%	-4%	18µM*	5.8µM*	-25	15µM*
CNc1c(Br)cc(/C=C2\C=Cc3ccccc32)cc1Br	.	.	?	.	.	-9%
COc1ccc(-c2nnc(SCC(=O)Nc3cccc(C(F)(F)F)c3)nc2-c2ccc(OC)cc2)cc1	.	.	18µM*	.	.	?
CC(=O)N(C(C)=O)N1C(=O)c2cccc3c(N4CCOCC4)ccc(c23)C1=O	-5%	-5%	?	21%	19	-14%
O=C(OCC(=O)N1CCN(C(=O)c2ccco2)CC1)c1cc(-c2ccccc2)nc2ccccc12	-5%	-1%	?	15µM*	-70*	-16%
O=C(NCc1ccc(Cl)c(Cl)c1)c1cc(C2CCCCN2C(=O)c2ccccc2)on1 (centres undefined)	-14%	-5%	13µM*	.	?	18µM*
CC(C)OCCCNC(=O)CN1C(=O)c2ccccc2Sc2ncccc21	.	.	-16%	.	.	-5%
Cc1cc(N2CCN(C)CC2)n2cc(-c3ccc(F)cc3)nc2n1	-20%	-1%	?	2%	-19	-7%
COc1ccccc1-c1cccc([C@@H]2C[C@H]3[C@H](CON3C)CN2S(=O)(=O)c2ccccc2C)c1	1%	0%	21µM*	.	-8	15µM*
Cc1cccc(C)c1OCCCCc1c(C)n[nH]c1C	?	0%[9.24 µM]	?	.	0	-23%
CC1CCN(CC(O)COc2ccc(-c3ccccc3)cc2)CC1 (centres undefined)	-10%	?	18µM*	-6%	-29	?
CCC(=O)Nc1ccccc1-c1nc2ccccc2n(Cc2cccc(Br)c2)c1=O	.	.	-4%	.	.	7%
O=C(Nc1ccc(Cl)cc1)N1CCC(c2nc(-c3ccc(F)cc3)no2)CC1	?	?	11µM*	-27%	?	10µM*
COc1ccc(CNC(=O)C2CCCN(S(=O)(=O)c3ccc(F)cc3)C2)cc1 (centres undefined)	4%	4%	?	-27%	7	?
CCS(=O)(=O)NCCc1csc(-c2cccnc2)n1	11%	-1%	-7%	-10%	-11	-26%
CCCS(=O)(=O)NC(=O)C1(C)CCN(C(=O)c2oc3ccccc3c2C)C1 (centres undefined)	6%	18%	3%	.	16	-20%
SMILES	HT1080 IDH1KD tx	HT1080-NT tox	TDP1 cell noCPT	ELG1 repair inh	IL-1B inflam inh	DT40 TDP1 CPT
N=c1oc2ccc(Cl)cc2cc1C(=O)NC1CCCCCC1	29%	?	21µM*	4%	.	26µM*
CC(C)CNC(=O)COc1ncnc2sccc12	0%	13%	3%	-11%	-8	-9%
Cc1ccccc1OCC(=O)OCC(=O)Nc1ncc(Cl)c(C)c1Cl	-2%	1%[9.24 µM]	-2%	14%	8	-9%
COc1ccc(OCCn2c(C3CC(=O)N(c4ccc(F)cc4)C3)nc3ccccc32)cc1 (centres undefined)	.	.	18µM*	.	.	16µM*
COCCCN1C(=O)c2ccc(C(=O)N3CCN(c4ccccc4OC)CC3)cc2C1=O	0%	0%	16%	10%	11	-10%
Cc1sc(NC(=O)C(C)C)c(C(=O)Nc2ccccc2)c1C	9%	-6%	15µM*	1%	15	?
C=CCN1C(c2ccc(OCC)cc2)=CS/C1=C(\C#N)c1nnc2n1CCCCC2	?	?	29µM*	?	-4	?
CCOc1ccccc1NC(=O)Cn1c(=O)n(CC(=O)NCc2ccccc2Cl)c(=O)c2sccc21	.	.	9.2µM*	.	.	8.2µM*
Nc1ncnc(Sc2ccccc2)c1[N+](=O)[O-]	-2%	-3%	-19%	?	-103*	-3%
Cc1ccccc1NC(=S)N(Cc1ccccc1)Cc1cccs1	0%	4%	2%	-2%	50	-21%
COc1cccc(C(C(=O)NCC2CCCO2)N(C(=O)Cn2nnc3ccccc32)c2ccccc2C(C)=O)c1OC (centres undefined)	12%	3%	-3%	4%	-6	0%

Source: PubChem BioAssay
